From PubChem
Hits are enriched below; roughly 3.6% of the tested compounds scored in any of these assays.
Epigenetic reg = epigenetic control regulation, reporter derepression | AID 1865 | 0.2% of 280,000 active | murine LDR cells, GFP reporter derepression, 30 h | Potency, µM (titrated, usually from 53.9 µM), without a hit: at the top dose GFP activation, hits mostly activators; note: % of control where 0% means no effect; nearly all actives have a fitted effect of over 60% in size
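Readout is the number of GFP-expressing murine LDR cells, counted by cytometry following washing. Cells were treated with compound for 30 h at 37 C; the stably integrated CMV-GFP locus is normally silent.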
NPSR antagonist = blocks cAMP signaling of the human neuropeptide S receptor; Q6W5P4; CHO-NPSR cells, cAMP TR-FRET, antagonist mode; Potency, µM (highest dose often 38.3 µM), without a hit: at the top dose activity change, negative = inhibition, actives largely listed as inhibitors; 1% of 220,000 active; AID 1461; note: % is set by controls: 0 for no effect and ±100 for the full control effect; nearly all actives have a fitted effect of over 50% in size
Target sequence (Q6W5P4 whole entry, looked up): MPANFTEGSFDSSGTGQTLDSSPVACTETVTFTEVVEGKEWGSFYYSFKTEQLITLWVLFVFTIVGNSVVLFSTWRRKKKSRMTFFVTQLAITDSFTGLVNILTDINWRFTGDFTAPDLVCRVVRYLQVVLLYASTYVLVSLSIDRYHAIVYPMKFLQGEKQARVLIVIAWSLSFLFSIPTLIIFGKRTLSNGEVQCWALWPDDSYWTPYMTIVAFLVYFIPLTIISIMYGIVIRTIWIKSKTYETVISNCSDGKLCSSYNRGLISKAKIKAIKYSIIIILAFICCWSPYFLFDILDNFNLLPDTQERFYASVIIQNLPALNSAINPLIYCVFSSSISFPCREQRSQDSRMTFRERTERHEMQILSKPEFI
KDM4E inh = inhibitors of human JMJD2E histone demethylase. B2RXH2. JMJD2E catalytic domain, FDH-coupled NADH fluorescence (FDH is formaldehyde dehydrogenase). Potency, µM (doses to about 57.1 µM), inactives show top-dose activity change, negative = inhibition, usual class: inhibitors. 1.6% of 230,000 active; active = well fitted inhibition curve with a large enough effect, not every such curve was filed as active; inconclusive = small, poorly fitted or top-dose-only effect, or another doubt; inactive = no such curve, though single readings can be large or run the other way;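 note: 0% = wells with enzyme and -100% = buffer wells without enzyme; nearly all actives have a fitted effect of over 50% in size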
Target sequence (B2RXH2 1-337 limits assumed): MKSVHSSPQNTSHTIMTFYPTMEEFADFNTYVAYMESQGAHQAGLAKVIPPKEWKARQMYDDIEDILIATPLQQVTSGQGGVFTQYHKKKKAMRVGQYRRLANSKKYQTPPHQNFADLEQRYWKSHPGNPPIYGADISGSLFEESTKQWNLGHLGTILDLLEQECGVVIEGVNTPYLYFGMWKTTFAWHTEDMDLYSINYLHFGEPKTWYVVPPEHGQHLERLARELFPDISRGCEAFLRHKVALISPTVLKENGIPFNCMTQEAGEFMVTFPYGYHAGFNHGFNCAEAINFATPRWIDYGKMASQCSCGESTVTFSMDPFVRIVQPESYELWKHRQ
IMPase Li inh = IMPase inhibition in cells with lithium potentiation; CHO-M1 cells, IP1 TR-FRET (IP-One), carbachol + lithium; Potency, µM (series often up to 59.4 µM), for the others: top-dose activity, negative = IMPase inhibition, usual class: inhibitors; 0.35% of 210,000 active;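 note: IP1 builds up when IMPase is blocked and the TR-FRET signal falls; plate controls were basal vehicle for no effect and high inhibitor control for full effect; nearly all actives have a fitted effect of over 50% in size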
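Concentration–response in CHO-M1 cells, lithium-potentiated; 30 min at 37C. IP1 detected by competitive TR-FRET after 10 min lysis at RT. Hill-fitted AC50.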
GCN5L2 inh = GCN5L2 (KAT2A) acetyltransferase inhibition | Q92830 | Potency, µM (doses to about 58.9 µM), for inactives: at the top dose activity change, negative = inhibition, most hits filed as inhibitors | 0.21% of 390,000 active | GCN5L2 HAT assay, ThioGlo1 CoA-SH fluorescence | AID 504327; note: % is set by controls: 0 for no effect and ±100 for the full control effect
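ThioGlo1-coupled HAT assay: 20nM GCN5L2, 70uM acetyl-CoA, 75uM H3(1-25) peptide, pH 7.5. Fluorescence read at 340/540nm at start and after 20 min at room temperature.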
Sfp PPTase inh = blocks B. subtilis Sfp PPTase activity; Q9F4F7; Biochemical Sfp PPTase activity, qHTS; Potency, µM, for inactives: largest response in the series, negative = inhibition, actives largely listed as inhibitors; 3.5% of 310,000 active; AID 1490;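 note: the enzyme is Sfp with the accession as filed and its product quenches rhodamine fluorescence; 0% = enzyme reaction without inhibitor and -100% = no enzyme wells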
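After 15 min at room temperature with compound, 15 nM Sfp received 5 uM rhodamine-CoA plus 12.5 uM BHQ-2-ybbR (50 mM Hepes pH 7.6, 10 mM MgCl2). Rate came from the fluorescence difference over 30 min, ex 525/em 598 nm.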
Active calls of the source: *; ? = inconclusive; . = not tested or not shown; [ ] = dose if it differs, or a comment. Unless noted, calls come from the whole dose curve; as a rule, active = well fitted curve in the direction sought with a large enough effect; inconclusive = small, poorly fitted or top-dose-only effect, or another doubt; inactive = no such curve, though single readings can be large; an effect the other way counts as inactive or inconclusive. Potency is the fitted concentration of half-maximal effect.

SMILES	Epigenetic reg	NPSR antagonist	KDM4E inh	IMPase Li inh	GCN5L2 inh	Sfp PPTase inh
N#C/C(=C\c1c[nH]c2ccccc12)C(=O)c1ccc(O)c(O)c1	-1%	-17%[46.1 µM]	2.2µM*	35%	-10%	.
Cc1cc(C)c(NC(=O)CSc2nnc(Cc3cccn3C)n2-c2ccc(F)cc2)c(C)c1	1%	-3%[46.1 µM]	-4%	-4%[38.3 µM]	16%	50µM*
C/C(=N\NC(=S)NC1CCCCC1)c1cccs1	-1%	-52%	2%	18%	-5%	8%
CCOC(=O)c1ccc2c(c1)N(Cc1ccc(F)cc1Cl)C(=O)c1ccccc1S2(=O)=O	3%	.	.	.	-2%	.
CN(C)c1ccc(C(=O)/C=C/c2ccco2)cc1	-2%	-18%	?	1%	-6%	50µM*
COc1ccc(-c2csc(NC(C)=O)n2)cc1OC	2%	-9%[46.1 µM]	9%	11%[38.3 µM]	-3%	50µM*
COc1ccc(C2C(O)C(c3c[nH]c4ccccc34)=NN2C(=O)CCl)cc1 (stereo unspecified)	.	.	.	.	-15%	-2%
N#C/C(=C\c1c[nH]c2ccccc12)C(=O)NC1CC1	.	.	.	.	-4%	0%
COc1ccc(NC(=O)c2cccc(C(=O)Nc3ccc(OC)cc3)n2)cc1	1%	11%	?	-7%	-2%	?
CCCC(=O)OCCNc1cc(Sc2nc3ccccc3[nH]2)c2nonc2c1[N+](=O)[O-]	?	?	?	24%	-11%	10µM*
Cn1c(C(=O)NCc2ccc(Cl)cc2)cc2c(=O)n(C)c3ccccc3c21	0%	.	.	.	-5%	.
O=[N+]([O-])c1ccc(COc2cccc(CNc3ccc(F)cc3)c2)cc1	2%	-18%[46.1 µM]	-3%	27%	?	-1%
Cc1ccc(CNC(=O)CCS(=O)(=O)c2ccc(Br)cc2)cc1	1%	5%	11µM*	-11%	?	22%
Cc1ccc(CNC(=O)CCc2c(C)nc3c4c(C)cc(C)nc4nn3c2C)cc1	-6%	.	.	.	-10%	.
Cc1c(Cl)cccc1NC(=S)Nc1ccc2[nH]c(=O)[nH]c2c1	2%	19%	-1%	.	-2%	56µM*
CCCCCC1(C)NC(=S)N(c2ccccc2)N1 (stereo unspecified)	-5%	-9%	?	-4%	?	40µM*
CCOC(=O)COn1c(=O)c(-c2cc3ccccc3o2)[n+]([O-])c2ccccc21	3%	6%[46.1 µM]	-2%	-4%[38.3 µM]	-4%	79µM*
COc1ccccc1-c1nnc2n1N=C(C(C)(C)C)CS2	-1%	-23%[46.1 µM]	-4%	8%[38.3 µM]	-4%	15%
COCCn1nnnc1SCC(=O)c1ccc(F)cc1	3%	0%[46.1 µM]	2%	-1%	-6%	?
C/C(=N\Nc1nccnc1Cl)c1ccc(O)cc1	.	.	.	.	-9%	?
O=C(Cn1cnc([N+](=O)[O-])n1)N/N=C/c1ccccc1O	0%	11%[46.1 µM]	25µM*	9%[38.3 µM]	-4%	27%
Brc1ccc(CN2CCN(Cc3c[nH]c4ccccc34)CC2)cc1	.	.	.	.	5%	56µM*
CC1=C(C)CS(=O)N(c2ccc(S(N)(=O)=O)cc2)C1 (stereo unspecified)	?	?	5%	26%[38.3 µM]	-5%	25µM*
COc1ccc(NS(=O)(=O)c2ccc(N3CCCC3)c(NC(=S)Nc3cccc(C)c3C)c2)cc1	-1%	5%	-4%	6%	-9%	13µM*
COC(=O)c1cn(NC(=O)C2COc3ccccc3O2)c(=O)c2ccccc12 (stereo unspecified)	-1%	-9%[46.1 µM]	-8%	11µM*	-8%	1%
SMILES	Epigenetic reg	NPSR antagonist	KDM4E inh	IMPase Li inh	GCN5L2 inh	Sfp PPTase inh
COc1ccccc1N1C(=O)C2CC(C)=C(C)CC2C1=O (stereo unspecified)	?	15%[46.1 µM]	14%	2%[38.3 µM]	-5%	10%
Cc1ccc(N(NC(=O)C(O)(c2ccccc2)c2ccccc2)C(=O)CCl)cc1	-1%	2.5µM*	2%	10%	-5%	-29%
O=C(Nc1ccc(Cl)cc1)[C@@H]1[C@@H]2C(=O)N(c3ccc(Cl)cc3Cl)C(=O)[C@@H]2[C@H]2C=CC=NN21	-1%	-14%[46.1 µM]	-30%	0%[38.3 µM]	-3%	-10%
COc1ccccc1C(=O)N1CCN(Cc2cccnc2)CC1	.	.	.	.	-7%	63µM*
COc1ccccc1CNc1nc(-c2ccc(C(=O)N(C)C)cc2)nc2ccccc12	.	.	.	28%	-20%	-11%
C[C@](O)(c1ccccc1)c1nccc2ccccc12	.	.	.	2%	.	.
Cc1cc(Cl)ccc1NS(=O)(=O)c1c(C(=O)N2CCCCCC2)c(C)n(C)c1C	1%	.	.	.	9%	.
COc1ccc(-c2c(C3C4C=CCC(C)C4C(=O)N3Cc3ccccc3)ccc3ccccc23)cc1 (stereo unspecified)	.	.	.	.	.	-2%
CCCCC(=O)Nc1sc(C(=O)N(CC)CC)c(C)c1C(=O)OC	1%	?	1%	7%	?	13µM*
COc1cccc(Nc2ncc3nc(C)c(=O)n(CCC#N)c3n2)c1	.	.	.	9%	-24%	21%
CC1(C)CC(N2CCOCC2)=CC(=[N+]2CCOCC2)C1	5%	3%	1%	4%	-18%	-10%
CCOc1c(Cl)cc(CNc2ccc(S(N)(=O)=O)cc2)cc1OC	1%	7%	3%	14%	-13%	13%
COc1cc(/C=C/C(=O)NC(=O)c2ccccc2O)ccc1O	.	.	.	.	-1%	3%
O=C(CN1CCN(c2ccccc2)CC1)N1CCc2ccccc21	.	.	.	.	1%	14%
CC1=NOC(=O)/C1=C/c1ccc(-c2ccc(Cl)cc2)o1	1%	?	?	23%[38.3 µM]	-16%	32µM*
CC(NC(=O)CN1CCN(c2ncccn2)CC1)c1ccc(F)cc1 (stereo unspecified)	1%	4%[46.1 µM]	1%	16%[38.3 µM]	3%	8%
O=C(OCCCN1CCOCC1)c1ccc(O)c(O)c1	3%	-35%	16µM*	.	-3%	?
O=C(NC(=S)Nc1nc2c(s1)CSc1ccccc1-2)c1ccccc1	0%	?	-27%	-11%[38.3 µM]	-14%	45µM*
CC(=O)N1CCN(C(=S)c2ccc([N+](=O)[O-])cc2)CC1	0%	1%[46.1 µM]	-6%	13%[38.3 µM]	-12%	-10%
CC(=O)N(Cc1cc(=O)[nH]c2ccccc12)c1cccc(C)c1	-1%	-18%[46.1 µM]	?	-18%[38.3 µM]	-2%	45µM*
